Laboratory results from PMC7862700, “An all-to-all approach to the identification of sequence-specific readers for epigenetic DNA modifications on cytosine”.

Key:
Assay in all cases: DAPPL (digital affinity profiling via proximity ligation, sequencing); 10 mM Tris-HCl pH 7.5, 50 mM NaCl, 1 mM DTT, 4% glycerol, room temperature, 30 min; GST-TFs on glutathione beads, 16-mer random dsDNA library, 0.1% formaldehyde crosslink after washing; high values mean tight binding
Conditions in all cases: protein: recombinant; tags: N-terminal GST; dsDNA, one strand shown
[1] = molecular target: T1, FLI1 (Homo sapiens, UniProt Q01543 1-452)
T1 sequence: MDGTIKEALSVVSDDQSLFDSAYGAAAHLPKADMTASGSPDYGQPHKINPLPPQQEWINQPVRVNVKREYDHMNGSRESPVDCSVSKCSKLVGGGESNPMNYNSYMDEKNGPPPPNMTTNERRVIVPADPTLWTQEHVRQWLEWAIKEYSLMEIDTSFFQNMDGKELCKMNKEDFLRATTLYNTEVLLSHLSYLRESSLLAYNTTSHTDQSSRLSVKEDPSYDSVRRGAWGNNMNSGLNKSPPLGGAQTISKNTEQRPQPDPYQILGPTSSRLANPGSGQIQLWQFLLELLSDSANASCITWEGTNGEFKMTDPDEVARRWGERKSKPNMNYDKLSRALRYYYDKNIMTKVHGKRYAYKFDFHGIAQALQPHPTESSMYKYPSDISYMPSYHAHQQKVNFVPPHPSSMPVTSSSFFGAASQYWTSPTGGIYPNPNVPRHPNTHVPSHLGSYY
Procedure, shortened: (§1)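 Pools were built from human transcription factors expressed in yeast as GST fusions, captured on glutathione beads and DNA-barcoded, along with a tag-only sample. Incubation with 200 nmole of a 16-mer random double-stranded DNA library lasted 30 min at room temperature in Tris/NaCl/DTT/glycerol buffer, and was followed by washing, 0.1% formaldehyde crosslinking, proximity ligation, PCR amplification and Illumina NextSeq500 sequencing. Binding signal is the quotient of each hexamer's read frequency for a factor and its frequency for the tag-only sample.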

[2] = molecular target: T2, ELK1 (Homo sapiens, UniProt P19419 1-428)
T2 sequence: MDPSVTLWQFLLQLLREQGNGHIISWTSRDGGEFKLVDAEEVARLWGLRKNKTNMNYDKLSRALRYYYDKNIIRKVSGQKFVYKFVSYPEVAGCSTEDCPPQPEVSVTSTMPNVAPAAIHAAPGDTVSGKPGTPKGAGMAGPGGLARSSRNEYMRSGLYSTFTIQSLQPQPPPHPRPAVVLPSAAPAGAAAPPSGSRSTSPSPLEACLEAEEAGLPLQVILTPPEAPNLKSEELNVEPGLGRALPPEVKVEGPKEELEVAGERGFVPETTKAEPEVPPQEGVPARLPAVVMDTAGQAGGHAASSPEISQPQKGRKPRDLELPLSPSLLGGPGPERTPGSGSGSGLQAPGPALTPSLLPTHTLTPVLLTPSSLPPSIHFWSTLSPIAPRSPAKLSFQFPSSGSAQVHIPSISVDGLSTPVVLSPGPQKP
Procedure, shortened: as §1

[3] = molecular target: T3, GABPA (Homo sapiens, UniProt Q06546 1-454)
T3 sequence: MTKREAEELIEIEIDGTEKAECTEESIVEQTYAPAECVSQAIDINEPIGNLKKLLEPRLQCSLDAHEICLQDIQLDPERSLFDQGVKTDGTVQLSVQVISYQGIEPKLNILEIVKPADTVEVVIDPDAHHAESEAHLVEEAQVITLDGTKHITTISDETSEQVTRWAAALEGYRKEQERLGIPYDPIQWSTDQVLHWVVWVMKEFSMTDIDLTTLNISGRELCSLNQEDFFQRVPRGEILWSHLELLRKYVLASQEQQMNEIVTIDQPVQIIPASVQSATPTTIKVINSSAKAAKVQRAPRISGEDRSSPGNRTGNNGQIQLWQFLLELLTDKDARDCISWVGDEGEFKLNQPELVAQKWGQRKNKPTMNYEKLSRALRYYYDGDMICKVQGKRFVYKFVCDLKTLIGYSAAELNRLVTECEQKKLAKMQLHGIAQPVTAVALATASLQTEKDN
Procedure, shortened: as §1

[4] = molecular target: T4, ERG (Homo sapiens, UniProt P11308 1-479)
T4 sequence: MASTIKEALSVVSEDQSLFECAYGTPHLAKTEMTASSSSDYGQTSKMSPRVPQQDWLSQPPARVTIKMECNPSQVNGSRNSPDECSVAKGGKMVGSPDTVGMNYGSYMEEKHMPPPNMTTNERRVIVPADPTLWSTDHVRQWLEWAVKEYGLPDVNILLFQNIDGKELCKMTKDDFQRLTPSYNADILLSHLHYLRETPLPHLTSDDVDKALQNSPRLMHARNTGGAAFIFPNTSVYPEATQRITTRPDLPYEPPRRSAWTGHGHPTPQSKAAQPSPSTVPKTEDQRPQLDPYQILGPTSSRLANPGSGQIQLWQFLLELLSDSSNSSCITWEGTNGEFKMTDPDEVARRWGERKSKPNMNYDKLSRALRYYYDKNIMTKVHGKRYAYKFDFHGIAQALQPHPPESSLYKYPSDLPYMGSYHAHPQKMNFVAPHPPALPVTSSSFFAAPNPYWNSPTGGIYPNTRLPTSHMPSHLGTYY
Procedure, shortened: as §1

[5] = molecular target: ELF1 (Homo sapiens, UniProt P32519 1-619)
Procedure, shortened: as §1

[6] = molecular target: T5, EHF (Homo sapiens, UniProt Q9NZC4 1-300)
T5 sequence: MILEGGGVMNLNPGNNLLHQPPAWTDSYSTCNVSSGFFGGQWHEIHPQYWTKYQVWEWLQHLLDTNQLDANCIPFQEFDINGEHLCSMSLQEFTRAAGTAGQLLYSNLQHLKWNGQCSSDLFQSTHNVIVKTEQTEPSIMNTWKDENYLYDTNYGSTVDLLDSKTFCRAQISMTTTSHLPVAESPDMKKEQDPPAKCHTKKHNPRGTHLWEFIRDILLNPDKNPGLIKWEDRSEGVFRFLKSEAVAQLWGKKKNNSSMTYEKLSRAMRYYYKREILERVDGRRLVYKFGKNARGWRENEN
Procedure, shortened: as §1

[7] = molecular target: SPI1 (Homo sapiens, UniProt P17947 1-270)
Procedure, shortened: as §1

[8] = molecular target: SPIB (Homo sapiens, UniProt Q01892 1-262)
Procedure, shortened: as §1

[9] = molecular target: T6, FEV (Homo sapiens, UniProt Q99581 1-238)
T6 sequence: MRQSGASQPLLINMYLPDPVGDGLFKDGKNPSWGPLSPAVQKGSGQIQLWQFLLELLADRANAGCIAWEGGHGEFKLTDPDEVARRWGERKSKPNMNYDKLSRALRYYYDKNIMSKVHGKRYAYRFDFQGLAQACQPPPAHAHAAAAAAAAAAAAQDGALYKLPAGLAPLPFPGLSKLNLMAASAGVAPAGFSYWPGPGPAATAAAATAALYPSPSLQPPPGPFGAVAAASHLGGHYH
Procedure, shortened: as §1

[10] = molecular target: ETV5 (Homo sapiens, UniProt P41161 1-510)
Procedure, shortened: as §1

[11] = molecular target: T7, SPIC (Homo sapiens, UniProt Q8N5J4 1-248)
T7 sequence: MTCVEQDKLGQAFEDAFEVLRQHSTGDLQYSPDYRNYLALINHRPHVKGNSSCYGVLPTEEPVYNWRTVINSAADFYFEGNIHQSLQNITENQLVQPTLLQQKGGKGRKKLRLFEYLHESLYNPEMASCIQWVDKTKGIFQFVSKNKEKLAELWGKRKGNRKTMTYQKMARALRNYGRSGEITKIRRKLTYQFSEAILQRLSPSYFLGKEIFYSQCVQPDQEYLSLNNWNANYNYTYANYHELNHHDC
Procedure, shortened: as §1

[12] = molecular target: ELF4 (Homo sapiens, UniProt Q99607 1-663)
Procedure, shortened: as §1

[13] = molecular target: T8, ELK4 (Homo sapiens, UniProt P28324-2 1-405)
T8 sequence: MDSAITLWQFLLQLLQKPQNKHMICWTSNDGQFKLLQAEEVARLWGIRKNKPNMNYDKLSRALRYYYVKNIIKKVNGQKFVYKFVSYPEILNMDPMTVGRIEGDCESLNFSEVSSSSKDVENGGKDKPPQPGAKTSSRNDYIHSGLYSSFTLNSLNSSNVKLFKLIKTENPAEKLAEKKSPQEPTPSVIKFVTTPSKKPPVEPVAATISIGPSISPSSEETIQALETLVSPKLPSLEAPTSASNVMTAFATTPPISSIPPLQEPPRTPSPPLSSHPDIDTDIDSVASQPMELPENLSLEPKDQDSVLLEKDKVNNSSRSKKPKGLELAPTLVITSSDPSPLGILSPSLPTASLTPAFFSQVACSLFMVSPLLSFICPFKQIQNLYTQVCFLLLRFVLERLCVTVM
Procedure, shortened: as §1

[14] = molecular target: T9, ETV2 (Homo sapiens, UniProt O00321 1-342)
T9 sequence: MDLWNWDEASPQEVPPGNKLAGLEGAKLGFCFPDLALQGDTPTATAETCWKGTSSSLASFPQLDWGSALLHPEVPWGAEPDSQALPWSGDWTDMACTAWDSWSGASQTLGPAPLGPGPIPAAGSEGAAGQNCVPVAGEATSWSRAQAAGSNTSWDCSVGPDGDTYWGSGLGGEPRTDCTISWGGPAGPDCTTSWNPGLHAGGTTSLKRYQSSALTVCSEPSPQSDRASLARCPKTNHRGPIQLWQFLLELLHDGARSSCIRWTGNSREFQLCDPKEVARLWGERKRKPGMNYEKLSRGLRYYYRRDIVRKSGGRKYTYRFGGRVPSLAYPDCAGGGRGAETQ
Procedure, shortened: as §1

[15] = molecular target: T10, ELF3 (Homo sapiens, UniProt P78545 1-371)
T10 sequence: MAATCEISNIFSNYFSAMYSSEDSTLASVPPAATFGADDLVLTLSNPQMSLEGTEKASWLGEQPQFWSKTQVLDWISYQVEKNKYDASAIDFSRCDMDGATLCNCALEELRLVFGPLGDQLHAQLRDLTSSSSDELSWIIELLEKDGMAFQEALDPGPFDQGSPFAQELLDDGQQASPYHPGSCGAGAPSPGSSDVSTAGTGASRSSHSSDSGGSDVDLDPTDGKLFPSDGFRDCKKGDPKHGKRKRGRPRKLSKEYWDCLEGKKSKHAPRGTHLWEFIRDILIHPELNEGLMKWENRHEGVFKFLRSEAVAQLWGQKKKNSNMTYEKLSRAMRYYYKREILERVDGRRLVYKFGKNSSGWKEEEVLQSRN
Procedure, shortened: as §1

[16] = molecular target: ETV1 (Homo sapiens, UniProt P50549 1-477)
Procedure, shortened: as §1

[17] = molecular target: T11, ELK3 (Homo sapiens, UniProt P41970 1-407)
T11 sequence: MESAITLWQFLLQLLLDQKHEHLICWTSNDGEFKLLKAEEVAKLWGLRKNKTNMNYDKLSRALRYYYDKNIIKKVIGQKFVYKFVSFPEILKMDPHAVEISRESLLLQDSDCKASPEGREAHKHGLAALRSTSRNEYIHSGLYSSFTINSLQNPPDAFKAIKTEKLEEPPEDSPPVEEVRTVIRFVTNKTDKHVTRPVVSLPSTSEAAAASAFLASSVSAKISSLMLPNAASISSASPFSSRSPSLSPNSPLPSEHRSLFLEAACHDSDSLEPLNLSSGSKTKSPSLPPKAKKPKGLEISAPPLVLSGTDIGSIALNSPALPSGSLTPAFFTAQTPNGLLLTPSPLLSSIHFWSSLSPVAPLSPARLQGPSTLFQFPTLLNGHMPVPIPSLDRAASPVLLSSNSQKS
Procedure, shortened: as §1

Chain of SPIB (Q01892 whole entry): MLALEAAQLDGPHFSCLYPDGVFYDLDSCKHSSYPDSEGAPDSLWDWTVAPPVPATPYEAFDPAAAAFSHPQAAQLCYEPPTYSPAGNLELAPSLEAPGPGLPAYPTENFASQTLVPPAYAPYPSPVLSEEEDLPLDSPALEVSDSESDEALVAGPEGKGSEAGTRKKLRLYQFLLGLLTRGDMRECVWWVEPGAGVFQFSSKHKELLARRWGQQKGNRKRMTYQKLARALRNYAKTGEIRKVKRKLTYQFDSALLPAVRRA
Chain of ELF4 (Q99607 whole entry): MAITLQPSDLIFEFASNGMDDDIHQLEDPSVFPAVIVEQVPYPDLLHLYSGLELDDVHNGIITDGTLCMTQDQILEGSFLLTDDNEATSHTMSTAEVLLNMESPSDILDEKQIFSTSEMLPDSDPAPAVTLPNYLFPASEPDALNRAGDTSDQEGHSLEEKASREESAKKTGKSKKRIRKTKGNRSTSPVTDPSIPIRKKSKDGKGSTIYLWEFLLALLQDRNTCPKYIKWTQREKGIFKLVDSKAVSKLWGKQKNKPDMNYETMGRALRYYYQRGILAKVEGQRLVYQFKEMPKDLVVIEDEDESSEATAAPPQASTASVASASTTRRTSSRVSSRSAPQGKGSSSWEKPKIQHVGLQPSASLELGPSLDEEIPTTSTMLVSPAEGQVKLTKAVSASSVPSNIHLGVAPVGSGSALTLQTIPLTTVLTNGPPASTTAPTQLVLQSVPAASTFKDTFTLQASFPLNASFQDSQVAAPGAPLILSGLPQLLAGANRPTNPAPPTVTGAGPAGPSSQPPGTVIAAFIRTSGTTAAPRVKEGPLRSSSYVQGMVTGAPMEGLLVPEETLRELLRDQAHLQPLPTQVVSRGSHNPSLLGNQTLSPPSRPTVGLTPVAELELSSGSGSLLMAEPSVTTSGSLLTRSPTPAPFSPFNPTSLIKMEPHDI
Chain of ELF1 (P32519 whole entry): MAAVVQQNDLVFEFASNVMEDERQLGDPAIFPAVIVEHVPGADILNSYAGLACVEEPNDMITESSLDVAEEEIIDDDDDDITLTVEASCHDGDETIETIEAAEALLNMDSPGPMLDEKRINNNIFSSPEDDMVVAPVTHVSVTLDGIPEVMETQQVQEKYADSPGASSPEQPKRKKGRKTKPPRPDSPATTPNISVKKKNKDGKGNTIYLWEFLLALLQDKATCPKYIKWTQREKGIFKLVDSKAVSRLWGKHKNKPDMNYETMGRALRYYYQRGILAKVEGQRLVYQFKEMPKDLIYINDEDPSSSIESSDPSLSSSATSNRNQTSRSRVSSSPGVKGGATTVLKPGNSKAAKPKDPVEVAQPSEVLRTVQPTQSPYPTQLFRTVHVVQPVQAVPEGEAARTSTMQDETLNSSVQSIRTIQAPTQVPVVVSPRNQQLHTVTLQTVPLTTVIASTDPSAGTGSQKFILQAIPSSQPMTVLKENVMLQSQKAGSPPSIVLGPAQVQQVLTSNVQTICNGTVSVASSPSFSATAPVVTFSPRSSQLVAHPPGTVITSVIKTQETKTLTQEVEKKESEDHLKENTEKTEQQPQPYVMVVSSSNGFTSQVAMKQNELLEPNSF
Chain of ETV1 (P50549 whole entry): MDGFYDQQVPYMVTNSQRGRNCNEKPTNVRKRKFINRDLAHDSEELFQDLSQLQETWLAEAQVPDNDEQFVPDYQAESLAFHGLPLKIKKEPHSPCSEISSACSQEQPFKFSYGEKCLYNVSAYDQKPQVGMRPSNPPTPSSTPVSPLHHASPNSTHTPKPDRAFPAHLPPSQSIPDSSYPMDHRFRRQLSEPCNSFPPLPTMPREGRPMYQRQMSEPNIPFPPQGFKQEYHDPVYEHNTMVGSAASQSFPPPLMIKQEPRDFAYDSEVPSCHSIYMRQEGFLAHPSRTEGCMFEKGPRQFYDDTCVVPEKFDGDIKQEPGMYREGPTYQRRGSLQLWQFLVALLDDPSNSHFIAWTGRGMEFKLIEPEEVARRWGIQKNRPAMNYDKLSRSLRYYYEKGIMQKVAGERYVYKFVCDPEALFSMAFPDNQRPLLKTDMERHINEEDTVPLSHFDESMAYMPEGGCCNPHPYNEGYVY
Chain of ETV5 (P41161 whole entry): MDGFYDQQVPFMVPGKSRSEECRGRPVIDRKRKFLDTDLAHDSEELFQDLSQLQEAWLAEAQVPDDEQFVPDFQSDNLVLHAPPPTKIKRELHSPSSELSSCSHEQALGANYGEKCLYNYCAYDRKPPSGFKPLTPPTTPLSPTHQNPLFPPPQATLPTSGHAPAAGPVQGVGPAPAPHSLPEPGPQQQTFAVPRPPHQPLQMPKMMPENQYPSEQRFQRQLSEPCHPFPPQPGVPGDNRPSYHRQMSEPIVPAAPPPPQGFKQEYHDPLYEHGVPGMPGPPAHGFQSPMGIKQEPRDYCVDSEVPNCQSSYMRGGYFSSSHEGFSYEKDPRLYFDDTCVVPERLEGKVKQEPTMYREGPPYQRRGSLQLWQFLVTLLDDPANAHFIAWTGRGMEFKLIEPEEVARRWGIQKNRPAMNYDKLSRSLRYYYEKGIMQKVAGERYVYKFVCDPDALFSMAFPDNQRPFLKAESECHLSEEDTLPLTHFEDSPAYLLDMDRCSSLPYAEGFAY

Sequence	binding signal [1]	binding signal [2]	binding signal [3]	binding signal [4]	binding signal [5]	binding signal [6]	binding signal [7]	binding signal [8]	binding signal [9]	binding signal [10]	binding signal [11]	binding signal [12]	binding signal [13]	binding signal [14]	binding signal [15]	binding signal [16]	binding signal [17]
CAACAC	1.13 fold enrichment (6-mer frequency, TF over GST control)	1.23 fold enrichment (6-mer frequency, TF over GST control)	1.19 fold enrichment (6-mer frequency, TF over GST control)	1.1 fold enrichment (6-mer frequency, TF over GST control)	1.13 fold enrichment (6-mer frequency, TF over GST control)	1.09 fold enrichment (6-mer frequency, TF over GST control)	1.06 fold enrichment (6-mer frequency, TF over GST control)	1.06 fold enrichment (6-mer frequency, TF over GST control)	1.11 fold enrichment (6-mer frequency, TF over GST control)	1.07 fold enrichment (6-mer frequency, TF over GST control)	1.08 fold enrichment (6-mer frequency, TF over GST control)	1.14 fold enrichment (6-mer frequency, TF over GST control)	1.2 fold enrichment (6-mer frequency, TF over GST control)	1.08 fold enrichment (6-mer frequency, TF over GST control)	1.09 fold enrichment (6-mer frequency, TF over GST control)	1.11 fold enrichment (6-mer frequency, TF over GST control)	–
CCAAAC	1.02 fold enrichment (6-mer frequency, TF over GST control)	1.13 fold enrichment (6-mer frequency, TF over GST control)	1.15 fold enrichment (6-mer frequency, TF over GST control)	1.11 fold enrichment (6-mer frequency, TF over GST control)	1.16 fold enrichment (6-mer frequency, TF over GST control)	1.07 fold enrichment (6-mer frequency, TF over GST control)	1.06 fold enrichment (6-mer frequency, TF over GST control)	1.06 fold enrichment (6-mer frequency, TF over GST control)	1.08 fold enrichment (6-mer frequency, TF over GST control)	1.07 fold enrichment (6-mer frequency, TF over GST control)	1.16 fold enrichment (6-mer frequency, TF over GST control)	1.14 fold enrichment (6-mer frequency, TF over GST control)	1.15 fold enrichment (6-mer frequency, TF over GST control)	1.07 fold enrichment (6-mer frequency, TF over GST control)	1.11 fold enrichment (6-mer frequency, TF over GST control)	1.02 fold enrichment (6-mer frequency, TF over GST control)	1.15 fold enrichment (6-mer frequency, TF over GST control)
